Screening data deposited in PubChem BioAssay by Broad Institute.
Sampled rows, rich in hits. Any-hit rate of the full collection: about 6.7%.
C diff growth: blocks growth of Clostridium difficile | AID 1259249 | growth activity, negative = inhibition, % at 16 µg/mL (by protocol) | 86,000 compounds, 0.25% hits | Clostridium difficile clinical isolate growth, OD600, 24 h; stronger effect = lower value;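 active means mean growth activity at or below -80% and every replicate also at or below -80%; inconclusive means mean at or below -80% but some replicate above -80%; inactive means mean growth activity above -80%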;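 further: 0% = DMSO wells and -100% = levofloxacin 16 µg/mL wells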
T cruzi growth-1: blocks T. cruzi growth in NIH3T3 culture; 77,000 compounds, 5.9% hits; AID 624255; inhibition, % at 8.34 µM; T. cruzi beta-gal in NIH3T3, GalScreen luminescence, 90 h;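 active means mean inhibition above about 93%, with at least 55% of replicates each passing it, limit read from the data, passing the limit was not always enough; inconclusive means only one of those two conditions holds; inactive means neither condition holds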
Pf Dd2 growth: P. falciparum Dd2 growth inhibition | SYBR Green, 72 h; stronger effect = lower value | activity change, % at 10 µM | 94,000 compounds, 2.3% hits | AID 1159554; in the data active means activity change below about -80%; inconclusive means no clear call, values can overlap the other calls
T cruzi growth-2: Trypanosoma cruzi proliferation inhibition; shares compounds with T cruzi growth-1; T. cruzi beta-gal in NIH3T3, GalScreen luminescence, 90 h; inhibition, % at 8.35 µM; 5,600 compounds, 72% hits;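 active means mean replicate inhibition above about 95% and at least 55% of replicates individually reaching it, limit read from the data; inconclusive means only one of the two criteria is met; inactive means neither criterion is met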
T cruzi growth-3: Trypanosoma cruzi proliferation inhibition. shares compounds with T cruzi growth-1. T. cruzi beta-gal in NIH3T3, GalScreen luminescence, 90 h. inhibition, % at 2.09 µM. 5,600 compounds, 21% hits. AID 651740;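 active means mean inhibition above about 95%, with at least 55% of replicates also reaching it, limit read from the data; inconclusive means meets just one of the two conditions; inactive means meets neither condition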;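 further: plate controls were neutral control median for no effect and positive control median for full effect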
NIH3T3 tox: cytotoxicity in mouse NIH/3T3 fibroblasts | shares compounds with T cruzi growth-1 | NIH/3T3 viability, CellTiter-Glo ATP luminescence, 90 h | cytotoxicity (signal decrease), % at 8.35 µM | 5,600 compounds, 14% hits | AID 651742;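 active means mean signal decrease across replicates above about 35% based on untreated-well scatter, with enough replicates individually passing, limit read from the data; inconclusive means no rule stated though some were filed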;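 further: 0% = median of neutral control wells and 100% = median of positive control wells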
NIH3T3 tox 2: NIH/3T3 (mouse) viability loss. shares compounds with T cruzi growth-1. NIH/3T3 viability, CellTiter-Glo ATP luminescence, 90 h. inhibition, % at 24.9 µM. 5,600 compounds, 56% hits. AID 651744;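 active means mean loss of cell viability signal at or above a set limit, and enough replicates individually reaching it; inconclusive means meets only the mean limit or only the replicate share; inactive means meets neither condition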;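 further: 0% = median of neutral control wells and 100% = median of positive control wells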
An asterisk follows results filed as active; ! = a repeat was not active.

Cc1noc(C)c1S(=O)(=O)Nc1ccc2c(c1)C(=O)N([C@H](C)CO)C[C@H](C)[C@H](CN(C)C(=O)NC(C)C)O2 was read as C diff growth -1, T cruzi growth-1 -178 and Pf Dd2 growth 14.
Cc1ccc(-c2ccc3c(c2)O[C@H](CN(C)Cc2ccc(C(=O)O)cc2)[C@H](C)CN([C@H](C)CO)S3(=O)=O)cc1 was read as C diff growth -2, T cruzi growth-1 18 and Pf Dd2 growth -14.
For Cc1ccc(-c2ccc3c(c2)O[C@@H](CN(C)Cc2ccccc2)[C@@H](C)CN([C@H](C)CO)S3(=O)=O)cc1 the results were C diff growth -1, T cruzi growth-1 115*, Pf Dd2 growth -44, T cruzi growth-2 84, T cruzi growth-3 103*, NIH3T3 tox 4 and NIH3T3 tox 2 103*.
`Cc1ccc(-c2ccc3c(c2)O[C@@H](CN(C)Cc2ccccc2)[C@@H](C)CN([C@@H](C)CO)S3(=O)=O)cc1` gave C diff growth 2, T cruzi growth-1 124*, Pf Dd2 growth -60, T cruzi growth-2 96*, T cruzi growth-3 107*, NIH3T3 tox 22 and NIH3T3 tox 2 104*.
`C[C@H]1CN([C@@H](C)CO)S(=O)(=O)c2ccc(-c3ccccc3)cc2O[C@@H]1CN(C)Cc1ccccc1` gave C diff growth 38, T cruzi growth-1 80 and Pf Dd2 growth -58.
`Cc1ccccc1S(=O)(=O)NCC[C@@H]1CC[C@@H](NC(=O)C2CCC2)[C@H](CO)O1` gave C diff growth 1 and Pf Dd2 growth 1.
`CO[C@H]1CN(C)C(=O)c2ccc(NC(C)=O)cc2OC[C@@H](C)N(C(=O)Cc2ccccn2)C[C@H]1C` gave T cruzi growth-1 -60 and Pf Dd2 growth 3.
Screening O=C(C[C@@H]1CC[C@H](NC(=O)c2cccc(F)c2)[C@@H](CO)O1)Nc1nccs1 returned T cruzi growth-1 -22 and Pf Dd2 growth -8.
For COc1ccc(S(=O)(=O)N(C)C[C@H]2OCc3cnnn3CCCC(=O)N([C@@H](C)CO)C[C@H]2C)cc1 the results were C diff growth 3, T cruzi growth-1 inconclusive, Pf Dd2 growth -3, T cruzi growth-2 7, T cruzi growth-3 24, NIH3T3 tox 2 and NIH3T3 tox 2 4.
`C[C@H]1CN([C@@H](C)CO)C(=O)CCCn2nncc2CO[C@H]1CN(C)S(=O)(=O)c1cccc(F)c1` gave C diff growth 4, T cruzi growth-1 -26 and Pf Dd2 growth 6.
For C[C@H](CO)N1C[C@H](C)[C@@H](CN(C)S(=O)(=O)c2ccc(Cl)cc2)OCc2cnnn2CCCC1=O the results were C diff growth 2, T cruzi growth-1 7 and Pf Dd2 growth 1.
Screening COc1ccc(S(=O)(=O)N(C)C[C@@H]2OCc3cnnn3CCCC(=O)N([C@H](C)CO)C[C@H]2C)cc1 returned C diff growth 2, T cruzi growth-1 -35 and Pf Dd2 growth 9.
`C[C@H](CO)N1C[C@H](C)[C@H](CN(C)S(=O)(=O)c2ccc(Cl)cc2)OCc2cnnn2CCCC1=O` gave C diff growth 6, T cruzi growth-1 inconclusive, Pf Dd2 growth -12, T cruzi growth-2 -13, T cruzi growth-3 -14, NIH3T3 tox -6 and NIH3T3 tox 2 15.
C[C@@H]1CN([C@H](C)CO)C(=O)CCCn2nncc2CO[C@@H]1CN(C)S(=O)(=O)c1cccc(F)c1 was read as C diff growth 1, T cruzi growth-1 144*!, Pf Dd2 growth 7, T cruzi growth-2 103*, T cruzi growth-3 1, NIH3T3 tox 14 and NIH3T3 tox 2 19.
For COc1ccc(S(=O)(=O)Nc2ccc3c(c2)C(=O)N([C@@H](C)CO)C[C@H](C)[C@@H](CN(C)S(=O)(=O)c2cccs2)OCCCC[C@H](C)O3)cc1 the results were C diff growth -5, T cruzi growth-1 92 and Pf Dd2 growth -72.
`CC(C)CC#Cc1ccc([C@@H]2[C@H]3CN(C(=O)CN4CCOCC4)CC(=O)N3[C@H]2CO)cc1` gave C diff growth -12 and Pf Dd2 growth 19.
